# Only some compounds are listed: those with a hit (about 3.1% of all), similar ones and a draw of the others.
# Env fusion inh: inhibitors of HIV-1 Env-driven cell-cell fusion, primary screen, HeLa-JRFL effector, CEM21 target cells, luciferase | inhibition, % at 12.3 µM | hit rate 1.1% among 360,000;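 active = mean replicate inhibition score of at least 50 and every replicate individually at or above 50; inconclusive = only one of the two criteria met; inactive = mean below 50 and not all replicates reaching 50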;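 also: 0% = plate neutral controls and 100% = maraviroc near 300 nM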
# PAX8 inh HTS: inhibitors of PAX8-driven TPO luciferase reporter, primary screen, RMG-I cells, single concentration; AID 652154, 2013; hit rate 1.2% among 360,000; SteadyGlo, 24 h; inhibition, % at 12.6 µM;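 active = mean replicate inhibition at least 60% with every replicate also reaching 60%; inconclusive = only one of the two criteria is met; inactive = mean below 60% and not all replicates reaching 60%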;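 also: luciferase light reporting Pax8 driven TPO promoter activity; plate controls were median of neutral control wells for no effect and mitoxantrone controls for full effect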
# INS-1E GSIS act: GLuc luminescence reporter in INS-1E cells, primary screen for activators of glucose-dependent secretion of insulin; activation, % at 16.6 µM; INS-1E GLuc reporter insulin secretion, 2-3 h; hit rate 0.61% among 370,000; AID 743287, 2014;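 active = lowest replicate activation of at least 40%, so every replicate reaches that level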;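 also: 0% = median of neutral control wells and 100% = median of IBMX positive control wells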
# EWS-Fli block: EWS/Fli-driven NR0B1 reporter inhibitors, primary screen, A673 cells, NR0B1 luciferase, luminescence, MLPCN library; viability-normalised; inhibition, % at 12.6 µM; hit rate 0.67% among 350,000;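 active = mean inhibition of at least 50% after viability correction, with every replicate also passing that limit; inconclusive = mean reaches 50% but only one of two replicates passes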;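 also: firefly luciferase signal divided by Alamar Blue viability fluorescence both relative to DMSO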
# miR-122 sensor: miR-122 Renilla sensor signal increase in Huh7, primary screen, miR-122 inhibitor project, cell-based, single point, plate reader | Huh7 miR-122 Renilla luciferase sensor, 48 h; neutral wells = 0, positive control = 100 | activation (reporter increase), % at 12.5 µM | hit rate 0.3% among 340,000 | AID 602342, 2012;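 active = mean replicate activation score at least 90 and every replicate individually at or above 90; inconclusive = only one of the two criteria met; inactive = neither criterion met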;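 also: higher luciferase means less miR-122 activity so hits act as miR-122 inhibitors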
# Statin myotox sup: suppressors of statin myotoxicity in C2C12 myotubes, primary screen, cell-based, single point, plate reader; C2C12 myotubes + simvastatin, ATP luminescence, 48 h; scaled: DMSO 0, geranylgeraniol control 100; rescue of ATP level, % at 7.49 µM; hit rate 0.78% among 330,000; AID 602340, 2012;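 active = mean ATP rescue above about 67%, or every replicate alone reaching that limit, limit read from the data, passing the limit was not always enough; inconclusive = no clear call, values can overlap the other calls; inactive = mean under the limit and some replicate under it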;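 also: myotubes were challenged with 10 µM simvastatin during compound exposure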
# Starred values were filed as active, the others as inactive; u = inconclusive; x = not tested or not shown; ! = not active in a repeat; [ ] = remark or other dose.
SMILES,Env fusion inh,PAX8 inh HTS,INS-1E GSIS act,EWS-Fli block,miR-122 sensor,Statin myotox sup
C=CC[C@@H](CC(=O)N(CCO)Cc1ccccc1)C(=O)N[C@H](COC(=O)[C@@H](CC=C)Cc1ccc(F)cc1)Cc1ccccc1,-10,46,-29,-1,19,-2
CSC(=S)NN=C(C)c1cccc(C)n1,u,76*,-8,13,7,x
COc1ccc2c3c(n(C)c2c1)[C@@H](CO)N(Cc1ccccc1F)CC31CN(C(=O)C2CC2)C1,x,11,-14,-3,x,x
O=C(NCc1ccc2c(c1)OCO2)c1nc(S(=O)(=O)Cc2ccccc2)ncc1Cl,u,22,19,x,-4,-15
O=c1cnnc(N/N=C/c2ccc3c(c2)OCO3)[nH]1,55*,1,37,-4,5,-10
C[C@@H]1CN([C@@H](C)CO)C(=O)c2cc(-c3ccccc3)cnc2O[C@@H]1CN(C)Cc1ccccc1,-10[16.7 µM],x,-7,4,-5[16.7 µM],16
CC(C)CC(COCc1cccc(Cl)c1)N1CCN(C(=O)c2cccc(C(F)(F)F)c2)CCC1=O (configuration not stated),76*,13,-55,7,1,1
CC1CCN(C(=O)Cc2nn(C)c(=O)c3ccccc23)CC1,x,x,x,x,0,7
COc1ccc(-c2cn[nH]c2-c2ccc(OCc3ccc([N+](=O)[O-])cc3)cc2O)cc1OC,-1,32,3,24,-2,23
C[C@@H]1CN([C@H](C)CO)C(=O)c2cccc(NS(=O)(=O)c3ccccc3)c2O[C@@H]1CN(C)Cc1ccc(Cl)c(Cl)c1,81*[16.7 µM],-15,-9,-8,-10[16.7 µM],-6
O=C(CSCCO)Nc1cccc2ccccc12,-28,x,x,x,3,10
CC(C)NC(=O)Nc1ccc2c(c1)C(=O)N([C@H](C)CO)C[C@H](C)[C@@H](CN(C)Cc1ccc(C(=O)O)cc1)O2,-1[16.7 µM],-19,5,-2,-3[16.7 µM],0
CC(C)Cc1nnc(NC(=O)Cc2ccccc2[N+](=O)[O-])s1,x,-7,1,13,126*,-3
Cc1c(N=Cc2c(O)n(Cc3ccco3)c(=O)c3ccccc23)c(=O)n(-c2ccccc2)n1C,x,x,-4,8,3,114*
CC(C)C[C@@H](COCc1cccc(C(F)(F)F)c1)N1CCN(C(=O)c2ccc(C(F)(F)F)cc2)CCC1=O,62*,32,-19,1,x,x
C[C@H](CO)N1C[C@H](C)[C@@H](CN(C)Cc2ccncc2)Oc2cc(C3=CCCCC3)ccc2S1(=O)=O,64*[16.7 µM],x,3,33,13[16.7 µM],-104
CCCN(C)C[C@@H]1Oc2ncc(-c3cccc(C#N)c3)cc2C(=O)N([C@H](C)CO)C[C@@H]1C,12[16.7 µM],x,-8,-1,0[16.7 µM],3
O=C(C1=NN(c2ccccc2)C(=O)CC1)N1CCc2ccccc2C1,3,13,113*,3,-3,13
Cc1cc(C(F)F)n2ncc(C(=O)NCc3ccccc3)c2n1,-47,4,x,x,-10,18
C=CCNc1nc2c(c(=O)n(C)c(=O)n2C)n1CC,21,-3,5,2,-3,-3
COc1ccc(CNCC(O)COc2ccc(C(C)(C)c3ccccc3)cc2)cc1 (configuration not stated),5,-1,73*,-15,x,x
C[C@H](CO)N1C[C@H](C)[C@H](CN(C)C(=O)Nc2ccc(F)cc2)OCc2ccccc2-c2c(n(C)c3ccccc23)C1=O,90*![16.7 µM],-7,-11,-3,31,1
Cc1ccc(S(=O)(=O)Nc2ccc3c(c2)C(=O)N([C@@H](C)CO)C[C@H](C)[C@H](CN(C)Cc2ccccc2)OCCCC[C@@H](C)O3)cc1,-25[16.7 µM],28,-28,33,-13[16.7 µM],x
O=C(NCc1ccco1)C(c1ccccc1)N(C(=O)Cc1cccs1)c1ccccc1F (configuration not stated),-87,9,x,x,x,98*
CCSc1ccc([C@@H]2[C@H]3C(=O)N(CC)C(=O)[C@H]3[C@]3(C(=O)OC)CCCCN23)cc1,-15,-4,-25,-4,-1,-3
SMILES,Env fusion inh,PAX8 inh HTS,INS-1E GSIS act,EWS-Fli block,miR-122 sensor,Statin myotox sup
CCCCCCCCCn1ccc(=N)cc1,79*,u,14,40,-19,x
Cc1cc(C)nc(Nc2cccc(Cl)c2)n1,-23,-2,5,-36,6,-9
CCN(CC)S(=O)(=O)c1ccc(NC2c3ccccc3C(=O)N2Cc2ccc3c(c2)OCO3)cc1 (configuration not stated),67*,-17,-23,5,x,19
O=C(CN1CCCN(Cc2ccc(F)cc2Cl)C1=O)NC1CCCCCCC1,72*,x,-22,x,-7,17
O=C(Nc1ccc(F)cc1)C1COc2ccccc2O1 (configuration not stated),-17,-7,184*,-32,2,11
COC(=O)c1sc(N)c(C(=O)OC)c1CSc1nnnn1C,x,x,x,x,-3,1
O=S(=O)(c1ccccc1)c1nc(-c2ccco2)oc1Nc1ccccc1,16,-50,x,-33,x,x
COCC(=O)Nc1ccc2c(c1)[C@@H]1C[C@H](CC(=O)NCc3cccc(F)c3)O[C@H](CO)[C@@H]1O2,-1[16.7 µM],0,3,-2,1[16.7 µM],-2
C=CCNc1nc(N)c([N+](=O)[O-])c(NCCO)n1,2,-12,82*,6,x,9
CCOc1ccc(N/C(N)=N/c2nc(CSc3nnc(C)s3)cc(=O)[nH]2)cc1,-313,-2,6,67*,x,x
COc1ccc(S(=O)(=O)Nc2ccc3c(c2)C(=O)N([C@H](C)CO)C[C@@H](C)[C@H](CN(C)Cc2ccc(Cl)c(Cl)c2)OCCCC[C@H](C)O3)cc1,u,68*,-22,29,-9[16.7 µM],-81

# Screening data from PubChem.
